PKA-R2B act = activators of PKA-R2B holoenzyme, primary screen, biochemical, fluorescence polarization, Cy5-IP20, human. cAMP-dependent protein kinase catalytic subunit beta (Homo sapiens) + cAMP-dependent …. PKA-R2B holoenzyme dissociation; R2B truncated from residue 108, S112A mutant; 0% DMSO only, 100% 113 µM cGMP. hit rate 0.079% among 340,000. activation, % at 11.4 µM;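 active means activation above a cutoff set at the mean over all compounds plus 3 SD, cut at about 18% in these data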;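 further: higher means more holoenzyme dissociation and a rise in polarization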
IDE cell inh = human IDE inhibitors in live cells, primary screen, fluorescence polarization, HEK cells, FAbetaB substrate. FAbetaB cleavage. hit rate 0.41% among 320,000. inhibition, % at 5.59 µM;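 active means percent inhibition above the average of all tested compounds plus 3 SD, set per screening campaign, cut at about 16% in these data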;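 further: IDE supplied by intact live HEK cells; FP after avidin binding of uncleaved biotin substrate so inhibition keeps polarization high; 0% = DMSO wells and 100% = 60 µM reference IDE inhibitor Ii1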
Rin1 Abl inh = inhibitors of Rin1-Abl protein binding, primary screen, biochemical, TR-FRET; hit rate 0.4% among 360,000; AID 588664, 2011; inhibition, % at 7.35 µM; Tyrosine-protein kinase ABL1 (Homo sapiens) + Ras and Rab interactor 1 (Homo sapiens), …; in the data active means inhibition above about 5%, passing the limit was not always enough
PKA-R1A act = activators of PKA-R1A holoenzyme, primary screen, biochemical, fluorescence polarization, Cy5-IP20, bovine R1A, mouse PKAc; hit rate 0.083% among 340,000; AID 504707, 2011; cAMP-dependent protein kinase type I-alpha regulatory subunit (Bos taurus) + …; PKA-R1A dissociation; scaled: DMSO 0%, 113 µM cGMP 100%; activation, % at 11.4 µM;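 active means percent activation above the mean of all tested compounds plus 3 SD, cut at about 19% in these data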;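 further: higher means more PKAc released from R1A so a rise in polarization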
eLon inh = inhibitors of E. coli Lon protease, primary screen, biochemical, fluorescence polarization; purified E. coli Lon protease; inhibition, % at 7.94 µM; hit rate 0.42% among 360,000; in the data active means inhibition above about 13%, passing the limit was not always enough;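 further: 0% = enzyme with probe and DMSO and 100% = no enzyme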
Target sequence (P0A9M0 whole entry, looked up): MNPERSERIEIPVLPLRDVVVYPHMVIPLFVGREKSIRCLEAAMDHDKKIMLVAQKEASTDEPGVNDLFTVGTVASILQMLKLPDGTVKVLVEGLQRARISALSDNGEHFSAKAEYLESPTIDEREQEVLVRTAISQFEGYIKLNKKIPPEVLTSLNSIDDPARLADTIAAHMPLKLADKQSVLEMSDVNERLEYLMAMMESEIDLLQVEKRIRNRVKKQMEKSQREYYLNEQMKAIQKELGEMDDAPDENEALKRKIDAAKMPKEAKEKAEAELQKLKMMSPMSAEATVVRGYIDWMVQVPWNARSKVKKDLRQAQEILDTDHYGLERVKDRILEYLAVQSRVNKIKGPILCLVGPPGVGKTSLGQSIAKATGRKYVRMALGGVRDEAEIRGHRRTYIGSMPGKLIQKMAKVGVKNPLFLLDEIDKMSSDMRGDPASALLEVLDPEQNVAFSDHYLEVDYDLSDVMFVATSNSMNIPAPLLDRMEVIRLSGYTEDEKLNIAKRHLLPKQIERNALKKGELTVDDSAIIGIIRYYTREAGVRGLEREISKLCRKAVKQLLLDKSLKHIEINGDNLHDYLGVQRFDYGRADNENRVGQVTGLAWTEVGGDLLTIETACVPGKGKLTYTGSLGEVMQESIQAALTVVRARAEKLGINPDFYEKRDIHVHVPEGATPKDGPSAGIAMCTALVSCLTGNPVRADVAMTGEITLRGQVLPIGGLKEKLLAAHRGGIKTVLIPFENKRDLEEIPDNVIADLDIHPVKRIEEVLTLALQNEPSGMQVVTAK
IDE act = human IDE activators in live cells, primary screen, fluorescence polarization, HEK cells, FAbeta-B substrate; FAbeta-B cleavage; 0% vehicle, 100% cell-free pure enzyme wells; activation, % at 5.96 µM; hit rate 0.073% among 340,000; AID 493087, 2011;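 active means activation above the mean of all tested compounds plus 3 SD, set per screening campaign, cut at about 17% in these data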
Rin1-Abl confirm = Rin1-Abl binding inhibitor retest, confirmation, biochemical, TR-FRET; shares compounds with Rin1 Abl inh; purified proteins; inhibition, % at 7.35 µM; hit rate 49% among 1,300; AID 602124, 2011
GFP quench = GFP fluorescence inhibitors and quenchers, artefact control for Rin1-Abl interaction inhibitor project, biochemical; shares compounds with Rin1 Abl inh; inhibitors/quenchers counterscreen; inhibition, % at 6.75 µM; hit rate 8.5% among 1,300;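 further: ABL1-eGFP fusion protein alone without its partner RIN1-SBP; 0% = protein with vehicle and 100% = wells lacking protein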
GFP quench dose = GFP fluorescence inhibitors and quenchers, dose response, artefact control for Rin1-Abl interaction inhibitor project, biochemical; 230 tested, under 10 active; GFP fluorescence interference/quenching counterscreen; IC50, µM; shares compounds with Rin1 Abl inh; call rule not given here;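 further: ABL1-eGFP fusion protein alone without its RIN1 binding partner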
* marks the source's active call; other numbers are inactive results; i = inactive; · = no result given. Hits are enriched below; roughly 1.3% of the tested compounds scored in any of these assays. Unless noted, no stated cut-off is given here; in the data, active means inhibition above about 6.5%; inactive means the rest.

SMILES | PKA-R2B act | IDE cell inh | Rin1 Abl inh | PKA-R1A act | eLon inh | IDE act | Rin1-Abl confirm | GFP quench | others
CC(=O)NC(=S)Nc1ccc(NC(=O)COc2ccc(Cl)cc2)cc1 | 4 | 1 | 5 | -2 | -2 | 0 | · | ·
COc1ccc(OC)c(CCNC(=O)c2ccc(NC3=NC4CS(=O)(=O)CC4S3)cc2)c1 (stereo unspecified) | -6 | 2 | 12* | 1 | -14 | 1 | 13* | 0
O=C(COc1cc(F)ccc1[N+](=O)[O-])Nc1cccc(S(=O)(=O)NC2=NCCC2)c1 | 5 | -2 | 3 | 0 | 1 | -2 | · | ·
COC(=O)C1=C(O)/C(=C\c2ccc(CNS(=O)(=O)c3ccccc3)o2)N=C1C | 2 | 8 | 6.0* | -4 | 1 | -4 | -1 | 3
O=C1/C(=C\c2ccc(O)c(O)c2)SC(=S)N1Cc1ccccc1 | 1 | · | 0 | -3 | -151 | -77 | · | ·
CCN(CC)S(=O)(=O)c1ccc(Cl)c(NC(=O)CCCCl)c1 | -7 | -1 | -1 | -5 | -5 | -1 | · | ·
CCc1ccc(-c2nc(CS(=O)CC(=O)NCCN3CCCCCC3)c(C)o2)cc1 (stereo unspecified) | -1 | 7 | -5 | -4 | 0 | -2 | · | ·
COc1ccc(CN2CCN(Cc3ccccc3F)CC2)c(OC)c1 | 3 | 4 | 3 | 5 | -2 | 4 | · | ·
CN1CCCN(c2cc(-c3ccc4ccccc4c3)nc3ccnn23)CC1 | · | · | 13* | · | 5 | · | 12* | 12*
CCOc1ccc(NC(=O)CSc2nc3ccsc3c(=O)n2Cc2ccc(C(=O)O)cc2)cc1 | 8 | · | 5 | -9 | 5 | · | · | ·
O=C(Nc1ccn(C2CCC(CO)O2)c(=O)n1)c1ccccc1 (stereo unspecified) | · | · | 65* | · | -6 | · | 56* | 0
CN1CCN(C2=CC3=CC(=C(C#N)C#N)CCC3CC2)CC1 (stereo unspecified) | -3 | · | -219 | -12 | i | 13 | · | ·
N#CC(c1ccc(Cl)cc1)c1ncc(C(F)(F)F)cc1Cl (stereo unspecified) | 1 | -1 | 3 | -3 | -7 | 5 | · | ·
CCCOc1ccc(/C=N/NC(=O)CSc2ccccn2)cc1OC | 7 | 3 | 16* | -6 | 3 | 6 | 22* | 0 | GFP quench dose=>68
COc1cc2nc(Nc3cccc(F)c3)nc(N)c2cc1OC | -6 | -2 | 8.9* | -6 | 9 | 1 | 13* | 1
COc1ccc(CNC(=O)COC(=O)CCCOc2ccc(Cl)cc2Cl)cc1OC | 0 | 5 | 10* | 9 | -16 | -5 | -1 | 1
COc1ccc(CC(=O)Nc2ccc(S(=O)(=O)N3CCCCC3)cc2)cc1OC | 2 | 3 | 10* | 7 | 5 | 5 | 6.7* | -1
COc1ccc2cc(C(=O)N3CCN(c4cccc(C)c4C)CC3)[nH]c2c1 | 4 | · | 0 | 17 | 8 | -1 | · | ·
CCOC(=O)CN=C/C(C(C)=O)=C(/C)O | 6 | 7 | -2 | -5 | -8 | 5 | · | ·
COc1ccccc1N1CCN(C2CCCN(C(=O)c3snnc3C)C2)CC1 (stereo unspecified) | -10 | -2 | -1 | -4 | -1 | 2 | · | ·
Cc1ccc2[nH]c(=O)c(C(c3nnnn3Cc3ccccc3)N3CCc4ccccc43)cc2c1 (stereo unspecified) | -9 | -1 | 2 | -8 | -10 | -1 | · | ·
S=C(c1ccc(-c2ccccc2)cc1)N1CCOCC1 | -13 | 3 | -1 | 0 | 0 | 5 | · | ·
O=C(Cc1ccc(NC(=O)C2CCN(C(=O)CCc3ccccc3)CC2)cc1)Nc1ccc(C(=O)N2CCOCC2)cc1 | 4 | · | 4 | -3 | -11 | 1 | · | ·
O=C(NCCc1ccc(Cl)cc1)c1cccc(NC2=NC3CS(=O)(=O)CC3S2)c1 (stereo unspecified) | 16 | 7 | 8.4* | -6 | -4 | -8 | 8.0* | 0
CCOC(=O)c1c(NC(=O)COC)sc(C(C)=O)c1C | -10 | 2 | -2 | -8 | -7 | 2 | · | ·
SMILES | PKA-R2B act | IDE cell inh | Rin1 Abl inh | PKA-R1A act | eLon inh | IDE act | Rin1-Abl confirm | GFP quench | others
Oc1cccc(Nc2c3ccccc3nc3ccccc23)c1 | 7 | -5 | -8 | 0 | 16 | 0 | · | ·
O=C(Nc1ccccc1C(=O)N1CCN(Cc2ccccc2)CC1)c1ccccc1 | 1 | -1 | 0 | -7 | -3 | 5 | · | ·
Cc1cc2oc(=O)cc(CSc3nc(N)cc(N)n3)c2cc1C(C)C | -2 | 1 | 1 | -3 | 4 | 2 | · | ·
O=C(NCc1ccncc1)Nc1ccccc1 | 3 | -4 | 54* | 1 | -3 | -2 | -1 | -1
CCOc1ccc(C(=O)OCC(=O)Nc2ccc(SC(F)F)cc2)cc1OCC | 1 | 9 | 8.1* | -11 | -9 | 1 | -1 | 0
Fc1cccc(Cl)c1CNCCCSc1ncccn1 | -11 | -10 | 6.9* | -13 | -1 | 6 | -1 | 0
CC(=O)OC[C@H]1O[C@@H](n2ccc(=O)[nH]c2=S)C(OC(C)=O)C1OC(C)=O (stereo partly specified) | 9 | 10 | 12* | -15 | -12 | 5 | 9.3* | 0
CC1=NN(c2ccccc2)C(=O)/C1=C/c1ccc(Cl)cc1 | 4 | · | 12* | -3 | 1 | 1 | 0 | 2

Screens as filed in PubChem.
